Bioassay records as filed in PubChem BioAssay.
The list is not random: actives were taken first. Their share in the collection is about 3.5%.
TR SRC2 fluor cs = counter-screen for TRb-SRC2 inhibitors: fluorescence interference | 0.29% of 280,000 active | TRb/SRC2 Texas Red total fluorescence interference | Potency, µM (titrated, usually from 106 µM), for the others: at the top dose fluorescence change, negative = quenching; active = well fitted curve in either direction with a large enough effect; inconclusive = small, poorly fitted or top-dose-only effect
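Flags fluorescent or light-absorbing compounds by total fluorescence, S + 2P, at 555 nm excitation and 632 nm emission. Mixture: 20 nM Texas Red SRC2 peptide, 0.6 uM human TRb LBD, 1 uM T3, 5% DMSO; compound exposure 5 h at ambient temperature.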
Tau FP inhib = inhibitors of human tau fibril formation | P10636 | K18 P301L tau heparin fibrillization, Alexa594 FP, 6 h | Potency, µM (top dose mostly 57.7 µM), without a hit: at the top dose activity, negative = inhibition, hits mostly inhibitors | 0.39% of 280,000 active | AID 1468; also: nearly all actives have a fitted effect of over 55% in size
Target sequence (P10636 561-689 P618L limits assumed): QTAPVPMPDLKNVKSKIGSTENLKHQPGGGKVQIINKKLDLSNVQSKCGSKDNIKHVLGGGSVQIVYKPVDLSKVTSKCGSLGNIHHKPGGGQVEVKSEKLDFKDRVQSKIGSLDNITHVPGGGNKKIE
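Quantitative HTS format: compounds meet 15 uM recombinant K18 P301L tau and Alexa 594-tau tracer in 100 mM sodium acetate pH 7; 20 uM heparin triggers fibrillization at 37 C over 6 hr; FP gives the signal.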
TRb SRC2 PPI = disrupts binding of human TR beta to SRC2; P10828; TRbeta-SRC2 peptide binding, fluorescence polarization; receptor liganded with 1 µM T3; Potency, µM (series often up to 106 µM), without a hit: top-dose activity change, negative = inhibition, most hits filed as inhibitors; 0.065% of 280,000 active; AID 1469;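 also: plate controls were bound peptide for no effect and peptide without receptor for full effect; nearly all actives have a fitted effect of over 50% in size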
Target sequence (P10828 whole entry, looked up): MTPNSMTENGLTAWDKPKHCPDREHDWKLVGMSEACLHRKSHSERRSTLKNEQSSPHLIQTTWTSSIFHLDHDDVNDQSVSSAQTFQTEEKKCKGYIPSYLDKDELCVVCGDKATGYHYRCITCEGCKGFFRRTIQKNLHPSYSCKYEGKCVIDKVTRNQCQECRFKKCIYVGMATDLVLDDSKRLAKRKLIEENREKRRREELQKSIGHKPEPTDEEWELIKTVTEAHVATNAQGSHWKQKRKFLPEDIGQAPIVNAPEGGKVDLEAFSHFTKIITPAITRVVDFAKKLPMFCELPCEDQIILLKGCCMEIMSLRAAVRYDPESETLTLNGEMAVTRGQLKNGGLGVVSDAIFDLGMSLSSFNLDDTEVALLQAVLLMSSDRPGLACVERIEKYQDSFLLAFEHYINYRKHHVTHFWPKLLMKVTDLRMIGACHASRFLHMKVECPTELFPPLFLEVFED
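A fluorescence polarization screen tested compounds at multiple concentrations against complex formation between 0.6 uM TRb ligand-binding domain and 20 nM Texas Red SRC2 peptide, with 1 uM T3 present; readout after 5 hr.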
Tau ThT inhib = inhibitors of human tau fibril formation, thioflavin T binding; P10636; recombinant tau K18 P301L, heparin-induced fibrillization, ThT fluorescence; Potency, µM (series often up to 57.4 µM), inactives show at the top dose activity, negative = inhibition, usual class: inhibitors; 2.1% of 270,000 active; AID 1460; also: nearly all actives have a fitted effect of over 55% in size
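Tau K18 P301L fragment (15 uM unlabeled plus 0.24 uM Alexa 594-labeled) in 100 mM sodium acetate pH 7 with compound, fibrillization induced by 20 uM heparin for 6 hr at 37 C. Thioflavin T (30 uM) added, fluorescence read after 1 hr (ex 450, em 510 nm).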
Tau fluor counter = counter-screen for tau fibril formation inhibitors; tau K18 P301L (four-repeat tau fragment) Alexa594 fluorescence, heparin fibrillization; Potency, µM (series often up to 57.7 µM), for the others: at the top dose activity change, negative = decrease; 0.93% of 280,000 active; also: nearly all actives have a fitted effect of over 55% in size
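Human K18 P301L tau (15 uM unlabeled plus 0.24 uM Alexa 594-labeled, final) in 100 mM sodium acetate pH 7 was mixed with compound and 20 uM heparin and incubated 6 hr at 37 C.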
JMJD2E inh = blocks human JMJD2E demethylase activity; B2RXH2; JMJD2E catalytic domain, FDH-coupled NADH fluorescence (FDH is formaldehyde dehydrogenase); Potency, µM (doses to about 57.1 µM), for inactives: at the top dose activity change, negative = inhibition, hits mostly inhibitors; 1.6% of 230,000 active; AID 2147; active = well fitted inhibition curve with a large enough effect, not every such curve was filed as active; inconclusive = small, poorly fitted or top-dose-only effect, or another doubt; inactive = no such curve, though single readings can be large or run the other way;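 also: 0% = wells with enzyme and -100% = buffer wells without enzyme; nearly all actives have a fitted effect of over 50% in size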
Numbers without * were called inactive; ! = not active in a repeat; [ ] = another dose, or the depositor's remark. Unless noted, calls follow the shape of the dose curve; as a rule, active = well fitted curve in the direction sought with a large enough effect; inconclusive = small, poorly fitted or top-dose-only effect, or another doubt; inactive = no such curve, though single readings can be large; an effect the other way counts as inactive or inconclusive. Unless noted, % is scaled to controls: 0 for no effect and ±100 for the full control effect; potency is read from the fitted curve at half-maximal effect.

Results for Oc1ccc(/C=N/N(Cc2ccccc2)c2ccccc2)c(O)c1O ?
TR SRC2 fluor cs: -3.9%; Tau FP inhib: inconclusive; TRb SRC2 PPI: 0.6%; Tau ThT inhib: 28.2µM*; Tau fluor counter: 28.2µM*[quencher]; JMJD2E inh: 20µM*

Results for C(=N\Nc1ccccc1)/c1ccc(N2CCOCC2)cc1 ?
TR SRC2 fluor cs: 0.6%; Tau FP inhib: 12.0%; TRb SRC2 PPI: 0.3%; Tau ThT inhib: 35.5µM*; Tau fluor counter: inconclusive; JMJD2E inh: inconclusive

Results for CC1=NN(c2nc(-c3ccc(Cl)cc3)cs2)C(=O)C1 ?
TR SRC2 fluor cs: -8.6%; Tau FP inhib: -1.4%; TRb SRC2 PPI: -6.0%; Tau ThT inhib: 11.2µM*; Tau fluor counter: inconclusive; JMJD2E inh: 25.1µM*

Results for Cc1ccc(S(=O)(=O)N(CC(=O)N=Nc2c(O)[nH]c3ccccc23)c2ccc(C)c(C)c2)cc1 ?
TR SRC2 fluor cs: 0.2%; Tau FP inhib: -12.1%; TRb SRC2 PPI: -2.9%; Tau ThT inhib: inconclusive; Tau fluor counter: inconclusive; JMJD2E inh: 0.0%

What do the screens show for `CC(N)(Cc1ccc(O)c(O)c1)C(=O)O` (configuration not stated)?
TR SRC2 fluor cs: 1.5%; Tau FP inhib: inconclusive; TRb SRC2 PPI: -0.4%; Tau ThT inhib: 3.98µM*; Tau fluor counter: inconclusive; JMJD2E inh: 3.55µM*

Results for O=C(N=Nc1c(O)n(Cc2ccccc2)c2ccccc12)c1cc2ccccc2cc1O ?
TR SRC2 fluor cs: -8.8%; Tau FP inhib: inconclusive; TRb SRC2 PPI: -5.5%; Tau ThT inhib: 12.6µM*; Tau fluor counter: -23.4%; JMJD2E inh: -0.7%

What do the screens show for `CC(C)(C)c1ccc(C(=O)NC(Cc2c[nH]c3ccccc23)C(=O)OCC(=O)c2ccc(Cl)cc2)cc1` (configuration not stated)?
TR SRC2 fluor cs: -2.6%; Tau FP inhib: -12.3%; TRb SRC2 PPI: -8.1%; Tau ThT inhib: -14.6%; Tau fluor counter: inconclusive

How did CCN(CC)S(=O)(=O)c1ccc(NC(=O)C2c3ccccc3Oc3ccccc32)cc1 do in these assays?
TR SRC2 fluor cs: 0.5%; Tau FP inhib: 28.2µM*; TRb SRC2 PPI: -3.9%; Tau ThT inhib: -6.9%; Tau fluor counter: inconclusive; JMJD2E inh: 5.6%

What do the screens show for `O=C(NN1C(=O)/C(=C/C=C/c2ccco2)SC1=S)c1ccccc1O`?
TR SRC2 fluor cs: inconclusive; Tau FP inhib: inconclusive; TRb SRC2 PPI: 11.8%; Tau ThT inhib: 7.08µM*; Tau fluor counter: inconclusive; JMJD2E inh: 12.6µM*

Results for C=C(C)COc1ccc(-c2n[nH]c(C)c2Oc2ccccc2OC)c(O)c1 ?
TR SRC2 fluor cs: 0.6%; Tau FP inhib: -6.0%; TRb SRC2 PPI: 5.7%; Tau ThT inhib: inconclusive; Tau fluor counter: -27.7%; JMJD2E inh: 1.4%

Results for CCOc1ccc(C(=O)C2CCN(C(=O)c3ccccc3C(=O)O)CC2)cc1 ?
TR SRC2 fluor cs: -1.8%; Tau FP inhib: -0.2%; TRb SRC2 PPI: 6.9%; Tau ThT inhib: -8.7%; Tau fluor counter: -5.1%; JMJD2E inh: 11.2%

How did Cc1noc(C)c1S(=O)(=O)N1CCC2(CC1)OCCO2 do in these assays?
TR SRC2 fluor cs: -2.3%; Tau FP inhib: 5.0%; TRb SRC2 PPI: -8.7%; Tau ThT inhib: 8.3%; Tau fluor counter: 10.5%; JMJD2E inh: -1.3%

What do the screens show for `CC(C)N1CCc2c(sc(NC(=O)c3cc4cc([N+](=O)[O-])ccc4s3)c2C(N)=O)C1`?
TR SRC2 fluor cs: -2.1%; Tau FP inhib: -2.2%; TRb SRC2 PPI: -6.5%; Tau ThT inhib: 3.98µM*; Tau fluor counter: inconclusive; JMJD2E inh: -2.7%

What do the screens show for `CCN1CCN(c2cc(C)c3cc(NC(=O)/C=C/c4cccc(OC)c4OC)ccc3n2)CC1`?
TR SRC2 fluor cs: -6.2%; Tau FP inhib: 15.9%; TRb SRC2 PPI: 5.4%; Tau ThT inhib: 3.16µM*; Tau fluor counter: 17.8µM*[quencher]

What do the screens show for `COC(=O)c1[nH]c2cc(OC)ccc2c1NC(=O)CN1CCN(c2cccc(C)c2)C(C)C1` (configuration not stated)?
TR SRC2 fluor cs: -4.2%; Tau FP inhib: inconclusive; TRb SRC2 PPI: -4.6%; Tau ThT inhib: inconclusive; Tau fluor counter: 14.1µM*[quencher]; JMJD2E inh: inconclusive

What do the screens show for `CC1=C(c2ccc(C(C)C)cc2)S(=O)(=O)NC1=NCc1ccccc1C`?
TR SRC2 fluor cs: -1.2%; Tau FP inhib: -1.7%; TRb SRC2 PPI: 3.0%; Tau ThT inhib: 10.7%; Tau fluor counter: 9.9%

What do the screens show for `Cc1ccc(NC(=O)C2=C(c3ccccc3)S(=O)(=O)CCS2(=O)=O)cc1`?
TR SRC2 fluor cs: -4.6%; Tau FP inhib: 28.2µM*; TRb SRC2 PPI: -6.8%; Tau ThT inhib: 28.2µM*; Tau fluor counter: -28.9%; JMJD2E inh: -1.4%

What do the screens show for `O=C(N/N=C/c1ccc2c(c1)OCO2)/C(=C/c1ccc2c(c1)OCO2)NC(=O)c1ccccc1`?
TR SRC2 fluor cs: -2.3%; Tau FP inhib: -6.3%; TRb SRC2 PPI: -12.6%; Tau ThT inhib: -12.6%; Tau fluor counter: -15.8%; JMJD2E inh: inconclusive

What do the screens show for `Cc1cc(C(=O)N2CCN(c3cc(Cl)ccc3C)CC2)c2c(C)nn(-c3ccccc3)c2n1`?
TR SRC2 fluor cs: -3.9%; Tau FP inhib: 2.0%; TRb SRC2 PPI: -3.2%; Tau ThT inhib: -7.0%; Tau fluor counter: -12.1%

How did Nc1ccc2c(C(F)(F)F)cc(=O)oc2c1 do in these assays?
TR SRC2 fluor cs: -0.3%; Tau FP inhib: 3.8%; TRb SRC2 PPI: 3.8%; Tau ThT inhib: 6.7%; Tau fluor counter: -2.6%; JMJD2E inh: inconclusive

How did COc1c(-c2ccc(O)c(O)c2)oc2cc(O)cc(O)c2c1=O do in these assays?
TR SRC2 fluor cs: -3.4%; Tau FP inhib: -6.3%; TRb SRC2 PPI: -4.5%; Tau ThT inhib: inconclusive; Tau fluor counter: inconclusive; JMJD2E inh: 14.1µM*

Results for COc1ccc(OC)c(C2CC(=O)N3CN(c4ccccc4)CSC3=C2C#N)c1 (configuration not stated) ?
TR SRC2 fluor cs: 0.6%; Tau FP inhib: 15.8µM*; TRb SRC2 PPI: 0.2%; Tau ThT inhib: 28.2µM*; Tau fluor counter: inconclusive; JMJD2E inh: inconclusive

What do the screens show for `O=C(N/N=C/c1ccc(F)cc1)c1ccccc1`?
TR SRC2 fluor cs: -1.4%; Tau FP inhib: -3.2%; TRb SRC2 PPI: 5.0%; Tau ThT inhib: -2.1%; Tau fluor counter: -4.8%; JMJD2E inh: 2.8%

How did COc1ccc(C=C2C(=O)c3ccccc3C2=O)cc1O do in these assays?
TR SRC2 fluor cs: -14.6%; Tau FP inhib: -6.0%; TRb SRC2 PPI: -7.3%; Tau ThT inhib: 8.91µM*; Tau fluor counter: -29.6%; JMJD2E inh: -24.7%

How did Fc1ccc2nc(Nc3nc4cc5c(cc4s3)OCCO5)sc2c1 do in these assays?
TR SRC2 fluor cs: -5.7%; Tau FP inhib: -6.1%; TRb SRC2 PPI: 5.1%; Tau ThT inhib: 10µM*; Tau fluor counter: 14.1µM*[quencher]; JMJD2E inh: 13.5%
